Molecules are shown by their SMILES. Several values for one entry are separate records, joined by “and”; a condition that tells them apart may be missing. Equal entries are not always repeated. Entries after “also recorded” stand apart in the source; their conditions may differ. Results filed as inconclusive are left out. Activity calls are given as the source filed them. Unless noted, calls come from the whole dose curve.

A short description of assay [1]: Cytotoxicity counterscreen for inhibitors of SARS-CoV-2 cell entry (AID 1645845). For activity change, negative = cytotoxicity: % is set by controls: 0 for no effect and ±100 for the full control effect. Note: nearly all actives have a fitted effect of over 50% in size. A digest of the protocol:
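Expi293F/hACE2 cells seeded overnight; cpd pin-transferred in DMSO, 1 h preincubation, + media, 48 h 37 C 5% CO2; ATPLite 1step luminescence; normalized to cells and no cells.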
Background: The purpose of a counterscreen is to sort out artefacts and off-target activity.

Assay [2] is described as follows: Primary qHTS to identify inhibitors of SARS-CoV-2 cell entry (AID 1645846). Note: nearly all actives have a fitted effect of over 45% in size. A digest of the protocol:
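Entry measured by luciferase signal 48 h after adding SARS-CoV-2-S pseudotyped MLV particles to HEK293-ACE2 cells preincubated 1 h with compounds. Normalisation: bald particles and spike particles.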
For orientation: In qHTS, concentration-response curves come from the screen itself.

A short description of assay [3]: Primary qHTS for inhibitors of nuclear receptor binding SET domain protein 2 (NSD2) in an isogenic RCH-ACV NSD2 p.E1099K mutant (9B) (AID 1645876; active = well fitted curve in the direction sought with a large enough effect; an effect the other way counts as inactive or inconclusive; note: nearly all actives have a fitted effect of over 70% in size; for activity change, negative = viability loss: % is set by controls: 0 for no effect and ±100 for the full control effect).
Assay [4] can be described thus: Primary qHTS for inhibitors of nuclear receptor binding SET domain protein 2 (NSD2) in an RCH-ACV wild type WT cells (2C) (AID 1645877; active = well fitted curve in the direction sought with a large enough effect; an effect the other way counts as inactive or inconclusive; note: nearly all actives have a fitted effect of over 70% in size; for activity change, negative = cell killing: % is set by controls: 0 for no effect and ±100 for the full control effect).
A short description of assay [5]: VSVG counterscreen qHTS to identify inhibitors of SARS-CoV-2 cell entry (AID 1645847). Note: potency is the fitted concentration of half-maximal effect; nearly all actives have a fitted effect of over 65% in size. Put shortly: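 Luminescence read after 48 h infection at 37 C with VSV-G-pseudotyped MLV particles, following 1 h compound exposure of Expi293F cells stably expressing human ACE2; scaled between bald particle and VSV-G particle wells.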
In another assay the target is Papain (Carica papaya) (UniProt P00784). The experiment in a line: Primary qHTS assay for inhibitors of the protease papain (AID 1645873; active = well fitted curve in the direction sought with a large enough effect; an effect the other way counts as inactive or inconclusive;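 note: papain turnover of Z-FR-AMC read as the AMC fluorescence gain over 10 min; % is set by controls: 0 for no effect and ±100 for the full control effect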).
Sequence of Papain (Carica papaya) (P00784 whole entry, looked up): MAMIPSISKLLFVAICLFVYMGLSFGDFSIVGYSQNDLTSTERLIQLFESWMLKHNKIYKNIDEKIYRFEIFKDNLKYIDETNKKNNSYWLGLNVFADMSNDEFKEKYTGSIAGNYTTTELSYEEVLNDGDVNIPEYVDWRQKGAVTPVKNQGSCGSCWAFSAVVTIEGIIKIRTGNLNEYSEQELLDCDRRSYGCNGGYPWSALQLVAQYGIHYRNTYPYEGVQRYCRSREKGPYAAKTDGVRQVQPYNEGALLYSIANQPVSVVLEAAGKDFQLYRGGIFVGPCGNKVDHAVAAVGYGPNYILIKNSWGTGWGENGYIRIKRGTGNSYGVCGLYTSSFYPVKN
Setting [6] is: activity change, negative = inhibition: at 57.1 µM (top of the series) unless noted.
[7] abbreviates: SARS-CoV-2 pseudovirus cell entry assay, luminescence, at 57.1 µM (top of the series).

Turning to `C[C@@H]1CN(c2c(F)c(F)c3c(=O)c(C(=O)O)cn(C4CC4)c3c2F)C[C@H](C)N1`, the Potency result in assay [1] and in assay [2] (setting [6]) was “inactive” throughout.
For the compound `O=C(O)C(S)C(S)C(=O)O` (stereo unspecified), the Potency entry in assay [1] and in assay [2] (setting [6]) was “inactive” each time.
On to `CC(=O)O[C@@H]1C(=O)O[C@@H]2[C@H]1OC(=O)[C@@H]2OC(C)=O`, for which the Potency result in assay [1] is “inactive”. In addition, in assay [2] (setting [6]), the activity change, negative = inhibition was -38.2%.
Take `O=S(=O)(O)c1ccc(O)cc1`: the Potency entry in assay [1] is “inactive”. The activity change, negative = inhibition in assay [2] (setting [6]) was found to be 2.14%.
Consider `CN1C(=O)OC(C)(C)C1=O`, for which the Potency entry in assay [1] and in assay [2] (setting [6]) was “inactive” in each case.
Regarding `O=C(OCC1(COC(=O)c2cccnc2)CCCC(COC(=O)c2cccnc2)(COC(=O)c2cccnc2)C1O)c1cccnc1`, the Potency entry in assay [1] was “inactive”. The activity change, negative = inhibition in assay [2] (setting [6]) is -30.1%.
On to `CNC[C@H](O)c1cccc(O)c1`, for which the Potency result in assay [1] and in assay [2] (setting [6]) was “inactive” each time. Moreover, the activity change, negative = inhibition in assay [2] (setting [6]) amounted to 1.11%.
As to `CCc1cc(C(N)=S)ccn1`, the Potency entry in assay [1] and in assay [2] (setting [6]) was “inactive” in each case. For the same compound, the activity change, negative = inhibition in assay [2] (setting [6]) was -20.7%.
Consider `COc1ccc(C(=O)CC(=O)c2ccc(C(C)(C)C)cc2)cc1`, for which the Potency entry in assay [1] and in assay [2] (setting [6]) was “inactive” throughout. Moreover, the activity change, negative = inhibition in assay [2] (setting [6]) is -3.57%.
For the compound `COC(=O)[C@@H]1[C@H]2C[C@H]3c4[nH]c5ccccc5c4CCN3C[C@@H]2CC[C@@H]1O`, the Potency result in assay [1] and in assay [2] (setting [6]) was “inactive” each time. In assay [2] (setting [6]), the activity change, negative = inhibition was -32.5%.
With `CC(C)C[C@H](CN)CC(=O)O`, the Potency result in assay [1], in assay [2] (setting [6]), in assay [3] and in assay [4] was “inactive” each time.
As for `O=c1[nH]cnc2[nH]ncc12`, the Potency result in assay [1] is “inactive”. For the same compound, in assay [2] (setting [6]), the Potency result was “inactive” and the activity change, negative = inhibition is -11.8% [at 114 µM].
With `Nc1cc(C(Cl)=C(Cl)Cl)c(S(N)(=O)=O)cc1S(N)(=O)=O`, the Potency result in assay [1] was “inactive”. Also, in assay [2] (setting [6]), the Potency result was “inactive” and the activity change, negative = inhibition is -25%.
On to `C[C@]12C=CC(=O)C=C1CC[C@@H]1[C@@H]2C(=O)C[C@@]2(C)[C@H]1CC[C@]2(O)C(=O)CO`, for which the Potency entry in assay [1] is “inactive”. Moreover, in assay [2] (setting [6]), the Potency entry is “inactive” and the activity change, negative = inhibition is -11.4%.
Regarding `Nc1ccn(C[C@@H](CO)OCP(=O)(O)O)c(=O)n1`, the activity change, negative = cytotoxicity in assay [1] is 2.99% [at 0.702 µM] (inactive) and 4.32% [at 11.3 µM] (inactive). In addition, the activity change, negative = viability loss in assay [3] is -0.956% [at 9.23 µM] (inactive). Moreover, the activity change, negative = cell killing in assay [4] is -8.19% [at 9.23 µM] (inactive).
`Clc1ccc2nsnc2c1NC1=NCCN1`: the Potency result in assay [1] is “inactive”. Moreover, in assay [2] (setting [6]), the Potency entry is “inactive” and the activity change, negative = inhibition is -13.9%.
Regarding `CC(=O)NCCCS(=O)(=O)O`, the Potency result in assay [1] was “inactive”. For the same compound, the activity change, negative = inhibition in assay [2] (SARS-CoV-2 pseudovirus cell entry assay, luminescence, at 27.1 µM (top of the series)) is 1.79%; in assay [2] (setting [7]), -6.89%.
As to `O=C(O)c1cccnc1`, the Potency result in assay [1] is “inactive”. Besides, in assay [2] (setting [6]), the Potency result was “inactive” and the activity change, negative = inhibition is -20.2% [at 114 µM].
On to `COc1ccc2[nH]cc(CCNC(C)=O)c2c1`, for which, in assay [1], the Potency entry was “inactive”. Moreover, in assay [2] (setting [6]), the Potency result is “inactive” and the activity change, negative = inhibition was -6.18%.
As to `Cc1ncc([N+](=O)[O-])n1CC(C)O` (stereo unspecified), in assay [1], the Potency result is “inactive”. Further, the activity change, negative = inhibition is -6.83% in assay [2] (setting [7]) and -38.4% in assay [2] (SARS-CoV-2 pseudovirus cell entry assay, luminescence, at 114 µM (top of the series)).
In the case of `CCn1cc(C(=O)O)c(=O)c2cnc(N3CCNCC3)nc21`, the activity change, negative = inhibition in assay [2] (setting [6]) was found to be 0.978%.
Turning to `C[C@]12C=CC(=O)C=C1CC[C@@H]1[C@@H]2[C@@H](O)C[C@@]2(C)[C@H]1CC[C@]2(O)C(=O)CO`, in assay [1], the Potency entry was “inactive”. Moreover, in assay [2] (setting [6]), the Potency result was “inactive” and the activity change, negative = inhibition is -3.66%. Also, the Potency in assay [5] is 13.6 µM (active).
Regarding `CO[C@@H]1[C@@H](OC(N)=O)[C@@H](O)[C@H](Oc2ccc3c(O)c(NC(=O)c4ccc(O)c(CC=C(C)C)c4)c(=O)oc3c2C)OC1(C)C`, the Potency result in assay [1] and in assay [2] (setting [6]) was “inactive” throughout. In addition, in assay [2] (setting [6]), the activity change, negative = inhibition worked out at 0.81%.
In the case of `CC1(C)O[C@@H]2C[C@H]3[C@@H]4C[C@H](F)C5=CC(=O)C=C[C@]5(C)[C@@]4(F)[C@@H](O)C[C@]3(C)[C@]2(C(=O)CO)O1`, the Potency entry in assay [1] and in assay [2] (setting [6]) was “inactive” in each case. For the same compound, the activity change, negative = inhibition in assay [2] (setting [6]) is -12.3%.
Regarding `CN1C(C(=O)Nc2ccccn2)=C(O)c2ccccc2S1(=O)=O`, the Potency result in assay [1] was “inactive”. The Potency in assay [5] is 21.5 µM (active).
With `CCC1(C)CC(=O)NC1=O` (stereo unspecified), the Potency result in assay [1] and in assay [2] (setting [6]) was “inactive” in each case. The activity change, negative = inhibition in assay [2] (setting [6]) was -9.22% [at 114 µM].
Regarding `Nc1ncnc2c1ncn2[C@@H]1O[C@H](CO)[C@@H](O)[C@H]1O`, the Potency entry in assay [1] was “inactive”. Moreover, in assay [2] (setting [6]), the Potency entry is “inactive” and the activity change, negative = inhibition is -8.35%.
Consider `CC(C)(C)C(=O)Oc1ccc(S(=O)(=O)Nc2ccccc2C(=O)NCC(=O)O)cc1`, for which the Potency result in assay [1] was “inactive”. Moreover, in assay [2] (setting [6]), the Potency result is “inactive” and the activity change, negative = inhibition is -32.8%.
For the compound `COc1ccc2cccc(CCNC(C)=O)c2c1`, the Potency result in assay [1] and in assay [2] (setting [6]) was “inactive” in each case. Further, in assay [2] (setting [6]), the activity change, negative = inhibition was -31%.
For `O=S(=O)(O)CCS`, the Potency result in assay [1] was “inactive”. In assay [2] (setting [6]), the Potency result is “inactive” and the activity change, negative = inhibition was determined as 1.92%.
In the case of `CCCCCN(C)CCC(O)(P(=O)(O)O)P(=O)(O)O`, the outcome in assay [1] was “inactive [at 11.3 µM]; also recorded: inactive [at 5.25 µM]”. The activity change, negative = inhibition in assay [2] (SARS-CoV-2 pseudovirus cell entry assay, luminescence, at 5.25 µM (top of the series)) is -11.4%; in assay [2] (SARS-CoV-2 pseudovirus cell entry assay, luminescence, at 11.3 µM (top of the series)), -30.6%. Further, the call in the assay with Papain (Carica papaya) was inactive.
For `C[C@]12CC[C@@H]3c4ccc(OC(=O)N(CCCl)CCCl)cc4CC[C@H]3[C@@H]1CC[C@@H]2OP(=O)(O)O`, the Potency entry in assay [1], in assay [2] (setting [6]), in assay [3] and in assay [4] was “inactive” in each case.
Turning to `Nc1ccc(S(N)(=O)=O)cc1`, the Potency entry in assay [1] and in assay [2] (setting [6]) was “inactive” throughout. Further, the activity change, negative = inhibition in assay [2] (setting [6]) is -17.3%.
Regarding `Nc1ccc(S(=O)(=O)Nc2ccnn2-c2ccccc2)cc1`, the activity change, negative = inhibition in assay [2] (setting [6]) came out at 4.82% [at 27.1 µM].
For `C#CCN[C@@H]1CCc2ccccc21`, the Potency entry in assay [1] was “inactive”. In addition, in assay [2] (setting [6]), the Potency result is “inactive” and the activity change, negative = inhibition was -2.27%.
Regarding `Nc1ccn([C@@H]2CS[C@H](CO)O2)c(=O)n1`, the Potency entry in assay [1] and in assay [2] (setting [6]) was “inactive” in each case. Also, in assay [2] (setting [6]), the activity change, negative = inhibition was -19.3% [at 114 µM].

Source of the values: PubChem BioAssay (NCATS).
